This is an account of results in PubChem BioAssay (EPA / NIEHS).

The AC50 is the concentration giving half of the maximal activity seen.

The source made the active and inactive calls. The calls were made as follows: active = hit-call score of the fitted dose curve at least 0.9, where 1 is the maximum; inactive = score below 0.9.

Read-out in one test: Cytochrome P450 (CYP1A1), CYP1A1 (gene 1543)
The experiment in a line: LTEA_HepaRG_CYP1A1: Life Technologies and Expression Analysis (LTEA) Assay for Cytochrome P450 (CYP1A1) using HepaRG (AID 2283454). The settings on record: mRNA level, 48 h; actives raise or lower the signal. An outline of the steps:
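Differentiated human HepaRG cells, after 48 h plating, exposed in duplicate for 48 h in serum-free induction medium to 8 half-log concentrations up to 100 uM in 0.5% DMSO. CYP1A1 mRNA by qRT-PCR, normalized to ACTB/GAPDH/POLR2A; bidirectional fit versus DMSO.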
Turning to `CCCCCCCCCC[N+](C)(C)[O-]`, the half-maximal activity concentration (AC50) is 50 µM (active).
For `CCOCCOCCO`, the molecule was called inactive.
`O=C1CCCCC1`: the molecule was classed as inactive.
The same measure, in the same setting: the same measure for `COC(=O)CCCC(=O)OC`: “inactive”.
Turning to `Nc1nc(=S)c2[nH]cnc2[nH]1`, the AC50 was 76.1 µM (active).
Turning to `Oc1ccc(O)cc1`, the AC50 is 50 µM (active).
For the molecule `CC(C)c1cccc(C(C)C)c1NC(=O)NS(=O)(=O)c1cc(C(C)(C)O)co1`, the molecule was classed as inactive.
Regarding `CCCCCCCCCCCCCCOS(=O)(=O)O`, the concentration at half-maximal activity (AC50) was 72.7 µM (active).
Turning to `S=c1[nH]c2ccccc2s1`, the AC50 is 10.1 µM (active).
Take `NC1CCCCC1`: the outcome was inactive.
For `Cc1cc(SC2=C(O)C[C@@](CCc3ccc(N)cc3)(C(C)C)OC2=O)c(C(C)(C)C)cc1CO`, the half-maximal activity concentration (AC50) was 29.6 µM (active).
Take `CN(C)CCCN1c2ccccc2Sc2ccc(Cl)cc21`: the AC50 is 27.1 µM (active).
As for `CC(=O)CC(c1ccccc1)c1c(O)c2ccccc2oc1=O` (configuration not stated), the outcome was inactive.
Still for that read-out and setting: the same measure for `NC=O`: “inactive”.
As for `CC(=O)S[C@H](C(=O)N[C@H]1Cc2ccccc2[C@H]2CCC[C@@H](C(=O)O)N2C1=O)C(C)C`, the molecule was called inactive.
For the molecule `COc1ccc(C(=O)Nc2nc3ccccc3c(NCc3ccccc3)c2C#N)cc1`, the concentration at half-maximal activity (AC50) was 1.39 µM (active).
Take `CCCCC(CC)CO` (configuration not stated): the concentration at half-maximal activity (AC50) is 39.1 µM (active).
Consider `CC(=O)OC1CC(C)OC(C)O1` (configuration not stated), for which the AC50 is 50 µM (active).
Consider `C=CCc1ccc(OC)c(OC)c1`, for which the call was inactive.
For `CCCCc1nc2cccnc2n1Cc1ccc(-c2ccccc2-c2nnn[nH]2)cc1`, the half-maximal activity concentration (AC50) was 50 µM (active).
For the molecule `C=CCCCCCCCCCCCC`, the outcome was inactive.
Consider `CCc1cc(C2=C(C(=O)O)N(c3ccccc3C(F)(F)F)S(=O)(=O)c3ccccc32)cc2c1OCO2`, for which the half-maximal activity concentration (AC50) is 50 µM (active).
Turning to `CCCCCCCCCCCCCCCCO`, the AC50 was 8.36 µM (active).
Take `CCCC[C@H]1CN(CC2CCOCC2)C(=O)OC12CCN(C1(C)CCN(C(=O)c3c(C)ncnc3C)CC1)CC2`: the molecule was classed as inactive.
In the case of `Nc1nc(Cl)nc2c1ncn2[C@H]1C[C@H](O)[C@@H](CO)O1`, the AC50 was 0.749 µM (active).
Consider `O=C1OC(c2ccc(O)cc2)(c2ccc(O)cc2)c2ccccc21`, for which the AC50 is 50 µM (active).
As for `CC(C)COC(=O)CCCCC(=O)OCC(C)C`, the molecule was called inactive.
In the case of `O=C1c2c(O)cccc2Cc2cccc(O)c21`, the AC50 is 22.1 µM (active).

Read-out in a further test: CFLAR gene, CFLAR (gene 8837)
Briefly: LTEA_HepaRG_CFLAR: Life Technologies and Expression Analysis (LTEA) Assay for CFLAR gene using HepaRG (AID 2283455). The conditions noted are these: mRNA level, 48 h; actives raise or lower the signal. An outline of the steps: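 Gain- or loss-of-signal changes in CFLAR transcript were fitted bidirectionally relative to 0.5% DMSO. Cells (HepaRG, duplicate wells) were dosed for 48 h across eight half-log concentrations topping at 100 uM; quantitation by TaqMan qRT-PCR.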
For `CCCCCCCCCC[N+](C)(C)[O-]`, the call was inactive.
Take `CCOCCOCCO`: the result was inactive.
On to `COC(=O)CCCC(=O)OC`, for which the call was inactive.
As to `CC(C)c1cccc(C(C)C)c1NC(=O)NS(=O)(=O)c1cc(C(C)(C)O)co1`, the outcome was inactive.
On to `CCCCCCCCCCCCCCOS(=O)(=O)O`, for which the molecule was classed as inactive.
On to `NC1CCCCC1`, for which the molecule was classed as inactive.
Turning to `Cn1cnc2c1c(=O)[nH]c(=O)n2C`, the call was inactive.
Turning to `CN(C)CCCN1c2ccccc2Sc2ccc(Cl)cc21`, the AC50 is 71.3 µM (active).
`CC(=O)CC(c1ccccc1)c1c(O)c2ccccc2oc1=O` (configuration not stated): the molecule was called inactive.
With `NC=O`, the result was inactive.
Same read-out and setting: for `CC(=O)S[C@H](C(=O)N[C@H]1Cc2ccccc2[C@H]2CCC[C@@H](C(=O)O)N2C1=O)C(C)C` the value was “inactive”; for `CC(=O)OC1CC(C)OC(C)O1` (configuration not stated), “inactive”; for `C=CCc1ccc(OC)c(OC)c1`, “inactive”.
`CCCCc1nc2cccnc2n1Cc1ccc(-c2ccccc2-c2nnn[nH]2)cc1`: the outcome was inactive.
Take `C=CCCCCCCCCCCCC`: the molecule was classed as inactive.
Take `CCc1cc(C2=C(C(=O)O)N(c3ccccc3C(F)(F)F)S(=O)(=O)c3ccccc32)cc2c1OCO2`: the call was inactive.
As to `Nc1nc(Cl)nc2c1ncn2[C@H]1C[C@H](O)[C@@H](CO)O1`, the molecule was classed as inactive.
For the molecule `O=C1OC(c2ccc(O)cc2)(c2ccc(O)cc2)c2ccccc21`, the AC50 was 76.4 µM (active).
`O=C1c2c(O)cccc2Cc2cccc(O)c21`: the molecule was called inactive.
